Each structure is given as a SMILES string. About 83,000 compounds went through this panel and 20% of them were active in at least one assay; those are over-represented in the sample as a whole.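 Method: cells in 96-well plates; compound added at one concentration; 48 h incubation; percent growth measured; values under 10 scored active.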 Activity calls are given as the source filed them.

This assay relates to MDA-MB-468 breast. Briefly: NCI-60 one-dose screen, 48 h (100 = growth as untreated, 0 = no growth, -100 = all killed). Conditions: 10 µM unless noted.
`Nc1c(C(=O)Nc2cccc3c2OCCO3)sc2nc3c(cc12)CN(Cc1ccccc1)CC3`: the growth is 38.8% (inactive).

Turning to `Cc1cc(-c2ccc(Cl)cc2)n(Cc2nnc(SCC(=O)Nc3ccc(S(N)(=O)=O)cc3)n2C2CCCCC2)n1`, the growth is 117% (inactive).

With `CCN(CC)CCO/N=C1\CC(c2ccc(OC)c(OC)c2)Oc2ccccc21` (centres undefined), the growth is 80.1% (inactive). With `CCSc1ncnc2c1ncn2C1OC(CO)C(O)C1O` (centres undefined), the growth is 15.8% (inactive). `Cc1c2c(c(C)c3c1oc1cc(O)ccc13)C(=O)N(CCN1CCCCC1)C2=O`: the growth is 100% (inactive).

As for `Cn1c(/C(C#N)=C/c2ccc3ccccc3c2)cc2ccccc21`, the growth is -3.16% (active).

As to `CCOC(=O)c1sc(NC(=O)COc2cccc(/C=C3\Cc4ccc(Cl)cc4C3=O)c2)nc1C`, the growth was 118% (inactive).

Take `O=C(Nc1cccnc1Nc1ccc(Cl)cc1)c1cn(Cc2cccc(Oc3ccccc3)c2)nn1`: the growth is 63.3% (inactive). In the case of `CCN(CC)CCOC(=O)c1cccnc1`, the growth is 94.9% (inactive). Turning to `COc1ccc(-n2cnc3cc(C(=O)N4CCCCC4)ccc32)cc1`, the growth was 103% (inactive). In the case of `COc1cccc(OC)c1C(=O)N[C@@H]1C(=O)N2[C@@H]1SC(C)(C)[C@@H]2C(=O)O`, the growth was 114% (inactive). As for `COc1cccc(/C=C/C(=O)c2cc3c(N)c(C(=O)Nc4cccc(Cl)c4C)sc3nc2C)c1`, the growth was -7.04% (active). Take `NS(=O)(=O)c1ccc(N2Cc3cc(Cl)ccc3OC3=C2C(=O)N(CC2CCCCC2)C3=O)cc1`: the growth was -81.1% (active). As for `CN1CCn2c(c(Sc3ccc(C(=O)NO)cc3)c3ccccc32)C1=O`, the growth was -39.2% (active).

The values are drawn from PubChem BioAssay (NCI).
